# From the supplement of paper PMC12636033
# ± gives the standard deviation of the averaged measurements. The full ranking holds about 33,000 sequences; the median of “E-score (rank enrichment, -0.5 to 0.5)” is about -0.0075, and the highest 2% start at about 0.23. The sample as a whole holds a higher share of the highest values than the screen did.
# Test system: WT Max(13-93) synthetic (M65Nle)
# Assay: PBM 8-mer E-score (E-score (rank enrichment, -0.5 to 0.5)); higher = stronger preferential binding
# Description: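 Protein binding microarray (universal PBM chip covering all 10-mers in fixed probe flanks) with chemically synthesized human Max(13-93) bHLH-LZ analogs (not full-length Max) bearing noncanonical residues (hArg, Tha, Aib, Nle at 65) and aromatic Cys staples. Read-out per 8-mer (and its reverse complement): E-score (rank-based enrichment, -0.5 to 0.5) and Z-score of median probe intensity.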
row,Sequence,PBM 8-mer E-score
1,GTGCTTGA,-0.0248 ± 0.16
2,AGATACAA,0.126 ± 0.036
3,CCGCAGAG,-0.0777 ± 0.023
4,GGCGGGAA,0.0202 ± 0.047
5,ATCACACG,0.199 ± 0.029
6,ACAGCGTG,0.235 ± 0.013
7,ACCACTCC,0.0165 ± 0.045
8,CCCCTCCA,0.186 ± 0.16
9,GGCAAGAA,0.127 ± 0.016
10,GATACTGA,-0.0332 ± 0.11
11,AAAGCATA,0.211 ± 0.026
12,TTGGACAA,0.137 ± 0.038
13,AATCATGG,0.0882 ± 0.19
14,ATTAATTA,0.235 ± 0.13
15,CTTACTAC,0.08987 ± 0.00056
16,TAGCTGGA,-0.111 ± 0.035
17,ATGGACAA,0.0228 ± 0.022
18,CGCTTAAG,-0.0549 ± 0.15
19,AACAAGTA,0.0942 ± 0.0044
20,ATGCATGG,0.156 ± 0.079
21,AAGCATGG,0.219 ± 0.031
22,ATAACCGA,-0.0219 ± 0.011
23,GACACAAA,0.24 ± 0.048

row,Sequence,PBM 8-mer E-score
1,ATCACGTA,0.174 ± 0.1
2,TATGTGAA,0.254 ± 0.13
3,GGTGTAAC,-0.0257 ± 0.043
4,ATTGGACC,-0.0681 ± 0.039
5,TCGGCACA,-0.0668 ± 0.093
6,GAAACATA,0.27 ± 0.089
7,CGCCCGTC,-0.106 ± 0.034
8,TCTGAAGA,-0.204 ± 0.095
9,TTATTGAA,0.254 ± 0.0091
10,CATGTTGC,0.12965 ± 2.8e-05
11,AAGCGGGT,-0.0582 ± 0.061
12,ATATACCA,0.153 ± 0.019
13,ATAACATA,0.266 ± 0.023
14,AGACAACT,0.0555 ± 0.044
15,CGGCCAGA,-0.212 ± 0.006
16,AGAAGTAA,0.154 ± 0.0017
17,CAACTGCA,-9e-05 ± 0.065
18,GCGTGTCA,0.223 ± 0.019
19,ACGTGCGG,0.254 ± 0.056
20,AGGTGGCG,0.13 ± 0.021
21,ACACGTGA,0.4747 ± 0.0033
22,CAAGCACC,-0.0769 ± 0.043
23,CAGAGCGA,-0.0911 ± 0.044

row,Sequence,PBM 8-mer E-score
1,AAGCTGGA,-0.0702 ± 0.12
2,TCATTGCA,0.0909 ± 0.036
3,ATAAATTG,0.0667 ± 0.085
4,CGTAAAAA,0.107 ± 0.012
5,CTTTCTAC,0.317 ± 0.053
6,ACCATTCC,0.00607 ± 0.099
7,GGGAGATA,0.0313 ± 0.14
8,CAGTGTCG,-0.18 ± 0.018
9,CACCTAAC,-0.189 ± 0.12
10,CATCATTC,-0.011 ± 0.044
11,ATATAACA,0.237 ± 0.052
12,ACGTGGCT,0.286 ± 0.018
13,GGCACATA,-0.00374 ± 0.019
14,AGCGACAT,0.113 ± 0.056
15,CACGTGCG,0.48552 ± 0.00018
16,AACGTGGT,0.282 ± 0.0092
17,TACAAATA,0.154 ± 0.042
18,CATACATC,0.135 ± 0.022
19,AGAAAAGC,0.121 ± 0.075
20,GTTGTCTA,0.224 ± 0.094
21,CATGGTCG,0.219 ± 0.039
22,ACATGTGG,0.36 ± 0.049
23,CGCTGTGA,-0.0883 ± 0.11

row,Sequence,PBM 8-mer E-score
1,CAAGATAC,0.146 ± 0.047
2,CATGTGTA,0.357 ± 0.029
3,ATATGACA,0.263 ± 0.014
4,ATATTATG,0.242 ± 0.0093
5,ACTTAAAC,0.0371 ± 0.073
6,GCGGCAAC,-0.106 ± 0.026
7,ACCCTTAC,0.0907 ± 0.047
8,GCGCGCCC,0.00746 ± 0.051
9,CACGGTGC,0.0526 ± 0.033
10,GCACGGAA,-0.00447 ± 0.026
11,AACTACAC,0.282 ± 0.02
12,AAGAACTA,0.204 ± 0.045
13,CCGTTTAC,0.0331 ± 0.077
14,AGTAGCTA,0.178 ± 0.057
15,CCGCACTC,-0.0409 ± 0.033
16,ACGTAAAT,0.0493 ± 0.0072
17,CCGTGGCG,-0.147 ± 0.07
18,ACGCCTTA,-0.0494 ± 0.025
19,CATAATGA,0.172 ± 0.059
20,AACGGTAC,0.0818 ± 0.035
21,CCAACGTC,-0.0188 ± 0.032
22,CATAATTA,0.236 ± 0.025
23,CATTATAA,0.107 ± 0.051

row,Sequence,PBM 8-mer E-score
1,CGGTGACA,-0.162 ± 0.13
2,AGCATGGG,0.128 ± 0.096
3,AACAGTGG,-0.0694 ± 0.089
4,GATCCAGC,-0.241 ± 0.017
5,AACATGGT,0.052 ± 0.061
6,CATATAAG,0.21 ± 0.012
7,ACTGTCCT,-0.0581 ± 0.038
8,CTAAAACA,-0.07401 ± 0.00047
9,ATACGCAG,-0.0132 ± 0.082
10,ATGTTTAA,0.22 ± 0.078
11,CATGGAAC,0.0484 ± 0.039
12,ATCATAAA,0.142 ± 0.15
13,CGGACGAG,-0.203 ± 0.017
14,AGGGACAA,-0.0703 ± 0.11
15,ACAAAATG,0.3408 ± 0.0015
16,ACCGTAAT,-0.00988 ± 0.068
17,ATGGAACC,-0.166 ± 0.054
18,ATGGTCTA,-0.0528 ± 0.067
19,ATAAAAGG,0.0572 ± 0.12
20,GTTTCCAA,0.0481 ± 0.061
